Screening data (PubChem)
An excerpt weighted towards active compounds, which were near 9.8% of everything screened.
HPGD block: inhibitors of human 15-hydroxyprostaglandin dehydrogenase (HPGD); P15428; purified HPGD, NADH fluorescence kinetic, PGE2 substrate; Potency, µM, for the others: top-dose activity change, negative = inhibition, usual class: inhibitors; actives 4.3% (n = 150,000); AID 894; note: potency is the fitted concentration of half-maximal effect; % is set by controls: 0 for no effect and ±100 for the full control effect
Target sequence (P15428 whole entry, looked up): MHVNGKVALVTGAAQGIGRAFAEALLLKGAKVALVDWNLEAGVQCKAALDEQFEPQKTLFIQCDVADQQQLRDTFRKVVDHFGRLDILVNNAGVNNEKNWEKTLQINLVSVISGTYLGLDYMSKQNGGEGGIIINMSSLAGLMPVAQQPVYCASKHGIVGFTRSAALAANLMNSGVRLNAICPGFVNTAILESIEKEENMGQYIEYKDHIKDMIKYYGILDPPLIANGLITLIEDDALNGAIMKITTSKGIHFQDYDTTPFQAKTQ
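NADH formation kinetics: reaction with 30 uM PGE2 and 1 mM NAD+ (final), 20 nM enzyme, Tris-HCl pH 8 with Tween 20, after 15 min compound preincubation at room temperature. Fluorescence change, last versus first of five reads.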
HTT ATP protect: protects HTT-Q103 PC12 cells, measured by ATP. PC12 HTT-Q103 induced, cytoprotection, ATP luminescence, 40 h. Potency, µM (doses to about 56.4 µM), for inactives: cytoprotection (ATP increase), actives largely listed as activators. actives 0.14% (n = 230,000). AID 1471; active = well fitted curve in the direction sought with a large enough effect; inconclusive = small, poorly fitted or top-dose-only effect, or another doubt; inactive = no such curve, though single readings can be large; an effect the other way counts as inactive or inconclusive; note: potency is the fitted concentration of half-maximal effect; % of control where 0% means no effect; nearly all actives have a fitted effect of over 45% in size
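Rat PC12, Q103 Htt exon1-GFP fusion, ecdysone promoter; tebufenozide inducer 100 nM final; compound titration; qHTS, 1500 cells/well; ATPlite luminescent read.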
KDM4E inh: inhibitors of human JMJD2E histone demethylase; B2RXH2; Potency, µM (titrated, usually from 57.1 µM), without a hit: at the top dose activity change, negative = inhibition, most hits filed as inhibitors; actives 1.6% (n = 230,000); JMJD2E catalytic domain, FDH-coupled NADH fluorescence (FDH is formaldehyde dehydrogenase);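 note: potency is the fitted concentration of half-maximal effect; 0% = wells with enzyme and -100% = buffer wells without enzyme; nearly all actives have a fitted effect of over 50% in size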
Target sequence (B2RXH2 1-337 limits assumed): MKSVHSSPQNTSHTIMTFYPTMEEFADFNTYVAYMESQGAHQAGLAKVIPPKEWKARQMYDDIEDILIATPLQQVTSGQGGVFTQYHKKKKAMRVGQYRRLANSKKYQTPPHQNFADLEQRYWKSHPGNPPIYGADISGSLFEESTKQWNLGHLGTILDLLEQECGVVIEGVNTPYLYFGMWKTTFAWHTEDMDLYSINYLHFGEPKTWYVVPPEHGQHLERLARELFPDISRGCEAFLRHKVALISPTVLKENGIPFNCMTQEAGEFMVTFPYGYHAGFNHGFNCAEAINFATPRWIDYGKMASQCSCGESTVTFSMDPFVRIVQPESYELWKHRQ
ALDH1A1 inh: ALDH1A1 (human) enzyme inhibition; Purified ALDH1A1, NADH fluorescence, propionaldehyde substrate; Potency, µM (doses to about 75.3 µM), without a hit: top-dose activity, negative = inhibition, actives largely listed as inhibitors; actives 7.3% (n = 220,000); P00352;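 note: potency is the fitted concentration of half-maximal effect; plate controls were no enzyme wells and a reference inhibitor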
CBFb RUNX1 block: inhibitors of human CBF-beta and RUNX1 interaction; AlphaScreen CBFb-His/RUNX1-biotin binding, biochemical; 230,000 tested, under 10 active; Q01196+Q13951; Potency, µM (doses to about 59.8 µM), for inactives: top-dose activity, negative = inhibition, actives largely listed as inhibitors; active = well fitted curve in the direction sought with a large enough effect; inconclusive = small, poorly fitted or top-dose-only effect, or another doubt; inactive = no such curve, though single readings can be large; an effect the other way counts as inactive or inconclusive; note: % of control where 0% means no effect
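CBFb-His/RUNX1-biotin, 30 nM each, preincubated 20 min RT; compound 15 min RT; Ni + streptavidin beads 50 ng each, 90 min RT; AlphaScreen read.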
HttQ103 aggreg: inhibitors of mutant huntingtin aggregate formation in PC12 cells | PC12 HttQ103-GFP aggregates, Acumen cytometry, 40 h | Potency, µM (titrated, usually from 46.1 µM), for inactives: at the highest dose activity change, negative = inhibition, actives largely listed as inhibitors | actives 1.1% (n = 220,000) | AID 1688; active = well fitted curve in the direction sought with a large enough effect; inconclusive = small, poorly fitted or top-dose-only effect, or another doubt; inactive = no such curve, though single readings can be large; an effect the other way counts as inactive or inconclusive; note: potency is the fitted concentration of half-maximal effect; % is set by controls: 0 for no effect and ±100 for the full control effect; nearly all actives have a fitted effect of over 60% in size
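Huntingtin Q103 exon 1–GFP aggregates in induced PC12 cells (100 nM tebufenozide) were quantified by cytometry from lysates, with compounds dosed in titration.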
The depositor's hits bear a star; ! = repeats disagree; [ ] = another dose, or the depositor's remark. Unless noted, calls come from the whole dose curve; as a rule, active = well fitted inhibition curve with a large enough effect (not every such curve was filed as active); inconclusive = small, poorly fitted or top-dose-only effect, or another doubt; inactive = no such curve, though single readings can be large or run the other way.

`O=C(Cn1nnc(-c2ccc(CN3CCOCC3)cc2)n1)N1CCCc2ccccc21` gave HPGD block -10%, HTT ATP protect 1%[10 µM], KDM4E inh -3%, ALDH1A1 inh 1%, CBFb RUNX1 block 6% and HttQ103 aggreg 10%.
`COc1ccccc1CNC(=O)CSC1=NCCS1` gave HTT ATP protect 0%, KDM4E inh -8%, ALDH1A1 inh inconclusive, CBFb RUNX1 block 6% and HttQ103 aggreg -3%.
`Cc1c(C(=O)O)c(=S)sn1CCOc1ccccc1` gave HPGD block 18µM*, HTT ATP protect 1%, KDM4E inh 2%, ALDH1A1 inh -8%, CBFb RUNX1 block 7% and HttQ103 aggreg -5%.
Screening CCOc1ccc(/C(O)=C/C(=O)C(=O)Nc2ccc(S(=O)(=O)NC(C)=O)cc2)cc1 returned HPGD block -19%, HTT ATP protect -1%[10 µM], KDM4E inh inconclusive, ALDH1A1 inh -6%, CBFb RUNX1 block -1% and HttQ103 aggreg 22%.
`Cc1cccc(NC(=S)NNC(=S)NC2CCCCC2)c1C` gave HTT ATP protect 18%[10 µM], KDM4E inh 20%, ALDH1A1 inh 2µM*, CBFb RUNX1 block -9% and HttQ103 aggreg 1%[9.22 µM].
Screening COc1ccccc1-n1c(-c2ccccc2)c[n+]2c1CCc1ccccc1-2 returned HTT ATP protect -87%, KDM4E inh -3%, ALDH1A1 inh 5%, CBFb RUNX1 block 8% and HttQ103 aggreg 2.2µM*.
`COc1ccccc1-c1c(NC(=O)c2ccco2)n(C)c2ccccc2c1=O` gave HTT ATP protect 10%[10 µM], KDM4E inh 5%, CBFb RUNX1 block 5% and HttQ103 aggreg 13%[9.22 µM].
`O=S(=O)(O)c1cc(O)c2c(O)c(N=Nc3cccc4ccccc34)c(S(=O)(=O)O)cc2c1` gave HPGD block -13%, HTT ATP protect -2%[10 µM] and ALDH1A1 inh 6%[13.5 µM].
For O=C1C2C3C=CC(C3)C2C(=O)N1CNc1ccccn1 (centres undefined) the results were HPGD block -1%, HTT ATP protect 9%, KDM4E inh 4%, ALDH1A1 inh 10%, CBFb RUNX1 block 2% and HttQ103 aggreg 1%.
`O=C(CCl)Nc1cn(-c2ccccc2)nc1-c1ccccc1` gave HTT ATP protect -192%, KDM4E inh inconclusive, ALDH1A1 inh 14µM*, CBFb RUNX1 block -3% and HttQ103 aggreg 22µM*.
`Cc1ccc(-c2nnc(SCc3nc4ccccc4[nH]3)n2Cc2ccco2)cc1` gave HPGD block -29%, HTT ATP protect -29%, KDM4E inh inconclusive, ALDH1A1 inh 16µM*, CBFb RUNX1 block -9% and HttQ103 aggreg 9%.
CCOc1ccc2nc(SCC(=O)N3CCCc4ccccc43)sc2c1 was read as HPGD block -11%, HTT ATP protect -10%, KDM4E inh 8%, ALDH1A1 inh 4%, CBFb RUNX1 block 13% and HttQ103 aggreg -20%.
For Cc1nc2nc[nH]n2c(=O)c1CCC(C)C the results were HPGD block -28%, HTT ATP protect -4%[0.074 µM], KDM4E inh -4%, ALDH1A1 inh inconclusive, CBFb RUNX1 block 2% and HttQ103 aggreg inconclusive.
For C/C(=N\NC(=O)c1cccnc1)c1nnn(-c2nonc2N)c1C the results were HTT ATP protect 11%, KDM4E inh 1%, ALDH1A1 inh 6%, CBFb RUNX1 block 17% and HttQ103 aggreg -2%.
Screening CCOc1ccc(S(=O)(=O)N/N=C(\C)c2ccc(OC)cc2OC)cc1 returned HTT ATP protect -15%, KDM4E inh 0%, ALDH1A1 inh 22µM*, CBFb RUNX1 block -27% and HttQ103 aggreg -15%.
`c1ccc(CSc2nnnn2-c2cccc3ccccc23)nc1` gave HPGD block -4%, HTT ATP protect -8%, KDM4E inh 10%, ALDH1A1 inh 20µM*, CBFb RUNX1 block 2% and HttQ103 aggreg -12%.
CC1CC(C)CN(Cc2nc3c(c(=O)n(C)c(=O)n3C)n2CCN2CCOCC2)C1 (centres undefined) was read as HPGD block -1%, HTT ATP protect -11%, KDM4E inh -1%, ALDH1A1 inh 7.9µM*, CBFb RUNX1 block 0% and HttQ103 aggreg 7%[9.22 µM].
For Cc1ccc(CN2CCN(Cc3ccc(C)s3)CC2CCO)cc1 (centres undefined) the results were HTT ATP protect -14%, KDM4E inh -2%, ALDH1A1 inh 8%, CBFb RUNX1 block 8% and HttQ103 aggreg -4%.
For COc1cccc(CNC(=O)CCC2CCCN(C(=O)CCn3cncn3)C2)c1 (centres undefined) the results were KDM4E inh -2%, ALDH1A1 inh -6% and CBFb RUNX1 block 4%.
`O=C(NCc1ccco1)c1c2c(nc3ccccc13)CCC2` gave HPGD block -13%, HTT ATP protect -5%, KDM4E inh inconclusive, ALDH1A1 inh inconclusive, CBFb RUNX1 block inconclusive and HttQ103 aggreg 3%.
`NS(=O)(=O)c1ccc(O)c(NC(=O)c2ccc([N+](=O)[O-])o2)c1` gave HTT ATP protect -12%[10 µM], KDM4E inh inconclusive, ALDH1A1 inh 2.5µM*, CBFb RUNX1 block -2% and HttQ103 aggreg -5%[9.22 µM].
Screening COc1ccc(-c2n(CC(=O)OC3CC(C)CCC3C(C)C)c3ccccc3[n+]2C)cc1 (centres undefined) returned HTT ATP protect 9%[10 µM], KDM4E inh -4%, ALDH1A1 inh 6.3µM*, CBFb RUNX1 block 4% and HttQ103 aggreg 1%[9.22 µM].
Cc1cc(-c2n[nH]c(=S)n2/N=C/c2cc([N+](=O)[O-])ccc2Cl)n[nH]1 was read as HPGD block 25µM*, HTT ATP protect 16%[10 µM], KDM4E inh -10%, ALDH1A1 inh inconclusive, CBFb RUNX1 block -4% and HttQ103 aggreg 11%.
Screening CCOc1ccc(C(F)(F)F)cc1NC(=O)c1ccc(OC)c([N+](=O)[O-])c1 returned HPGD block -4%, HTT ATP protect -7%, KDM4E inh 6%, ALDH1A1 inh inconclusive, CBFb RUNX1 block 5% and HttQ103 aggreg -5%.
Screening CC1=C(C(N)=O)C(c2cccs2)n2nc(-c3cccc(Cl)c3)nc2N1 (centres undefined) returned HPGD block -15%, HTT ATP protect inconclusive, KDM4E inh 5%, ALDH1A1 inh 5%, CBFb RUNX1 block 1% and HttQ103 aggreg -11%.
Screening Oc1ccc(N2CCN(c3ncnc4sc(-c5ccccc5)cc34)CC2)cc1 returned KDM4E inh 16µM*, ALDH1A1 inh 25µM*, CBFb RUNX1 block -2% and HttQ103 aggreg inconclusive.
